Records with an inconclusive call do not appear. A call without a number means that no potency is given here. Active and inactive are the calls of the source. Calls follow the shape of the dose curve; as a rule, active = well fitted inhibition curve with a large enough effect; inconclusive = small, poorly fitted or top-dose-only effect; inactive = flat fitted curve, though single readings scatter.

In the first experiment the test system is CP325. Nature of the experiment: qHTS profiling for inhibitors of Plasmodium falciparum proliferation (AID 504749). Also: nearly all actives have a fitted effect of over 60% in size. As to conditions: P. falciparum in erythrocytes, SYBR Green DNA, 72 h; series mostly up to 28.7 µM. The essentials:
(§1)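 SYBR Green fluorescence of parasite DNA, read after lysis and overnight dark incubation, measured growth over 72 h in erythrocyte culture at 0.3% parasitemia and 2.5% hematocrit. Data normalised to DMSO and 0.29 uM artemisinin, with plate-drift correction.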
(In general: In qHTS, concentration-response curves come from the screen itself.)
Take `C#C[C@]1(O)CC[C@H]2[C@@H]3CCc4cc(OC)ccc4[C@H]3CC[C@@]21C`: the Potency result was “inactive”.
Still for that read-out and setting: with `Cc1cc(C)cc(OCC2CNC(=O)O2)c1` (stereo not drawn) the entry was “inactive”; with `Cc1cc(NS(=O)(=O)c2ccc(N)cc2)nc(C)n1`, “inactive”.
Same read-out and setting: under `FC(F)(F)C(F)(F)C(F)(F)C(F)(F)C(F)(F)C(F)(F)C(F)(F)C(F)(F)Br` stands “inactive”.
Still for that read-out and setting: with `CC(=O)NC(=O)c1ccccc1O` the entry was “inactive”.
With `O=C(O)C(Cc1cc(I)c(O)c(I)c1)c1ccccc1` (stereo not drawn), the Potency entry is “inactive”.
`O=C(O)c1ccc(S(=O)(=O)N(Cl)Cl)cc1`: the Potency result is “inactive”.
Still for that read-out and setting: under `CC(=O)Nc1ccc(OCC(O)CNC(C)C)cc1` (stereo not drawn) stands “inactive”; under `O=S(=O)(O)c1ccc(O)cc1`, “inactive”; under `C=C[C@@]1(C)CC(=O)[C@]2(O)[C@@]3(C)[C@@H](O)CCC(C)(C)[C@@H]3[C@H](O)[C@H](OC(C)=O)[C@@]2(C)O1`, “inactive”.
`CCC1Nc2cc(Cl)c(S(N)(=O)=O)cc2S(=O)(=O)N1` (stereo not drawn): the Potency result is “inactive”.
Same read-out and setting: with `CC(=O)OCC(=O)[C@H]1CC[C@H]2[C@@H]3CCC4=CC(=O)CC[C@]4(C)[C@H]3CC[C@]12C` the entry was “inactive”; with `CC(C)Nc1cccnc1N1CCN(C(=O)c2cc3cc(NS(C)(=O)=O)ccc3[nH]2)CC1`, “inactive”.
As for `COc1cc(C(=O)NCc2ccc(OCCN(C)C)cc2)cc(OC)c1OC`, the Potency result is “inactive”.
On the same count and under the same terms, with `Nc1ccc(C(=O)NCC(=O)O)cc1` the entry was “inactive”; with `CCC(CC)(CC(=O)Nc1cccc(/C=C/c2nc(C3CCC3)cs2)c1)C(=O)O`, “inactive”; with `CCCCCCCCCCCCCCCC(=O)O`, “inactive”.
On to `Nc1nc(N)c(-c2ccccc2)s1`, for which the Potency result is “inactive”.
The same measure, in the same setting: under `COc1ccc(C(=O)c2ccccc2O)c(O)c1` stands “inactive”.
On the same count and under the same terms, under `C#C[C@]1(OC(C)=O)CC[C@H]2[C@@H]3CCC4=C/C(=N/O)CC[C@@H]4[C@H]3CC[C@@]21CC` stands “inactive”; under `CCNC(=O)/C=C/c1cccc(Br)c1`, “inactive”.
On the same count and under the same terms, under `Cc1ccccc1OCC(O)CO` (stereo not drawn) stands “inactive”; under `CC(=O)NCCCCCC(=O)O`, “inactive”; under `c1ccc(CC2=NCCN2)cc1`, “inactive”.
In the case of `NS(=O)(=O)Cc1noc2ccccc12`, the Potency entry was “inactive”.
Same read-out and setting: under `CCCN(CCC)S(=O)(=O)c1ccc(C(=O)O)cc1` stands “inactive”; under `O=C(O)P(=O)(O)O`, “inactive”.
Still for that read-out and setting: under `CC[C@H](c1ccc(O)cc1)[C@@H](CC)c1ccc(O)cc1` stands “inactive”; under `CCCCC(CC)COC(=O)/C=C/c1ccc(OC)cc1` (stereo not drawn), “inactive”; under `CCOC(=O)c1ccc(N)cc1`, “inactive”.
`OCc1ccccn1`: the Potency entry is “inactive”.
Consider `CCCCc1cc2ccccc2c(OCCN(C)C)n1`, for which the Potency result was “inactive”.
Same read-out and setting: under `CC(C)Cn1cnc2c1c(=O)n(C)c(=O)n2C` stands “inactive”; under `CCCCNC(=O)NS(=O)(=O)c1ccc(N)cc1`, “inactive”; under `O=C(O)Cc1csc(-c2ccc(Cl)cc2)n1`, “inactive”.
Consider `CC(=O)Nc1ncc([N+](=O)[O-])s1`, for which the Potency result is “inactive”.
Same read-out and setting: under `CCOc1cc(OCC)c(C(=O)CCC(=O)O)cc1OCC` stands “inactive”.
On the same count and under the same terms, under `c1ccc(-c2nc[nH]c2-c2ccccc2)cc1` stands “inactive”.
On the same count and under the same terms, with `Cn1c(=O)c2[nH]c(Br)nc2n(C)c1=O` the entry was “inactive”.

The next experiment concerns CP329. Described as above. As to conditions: P. falciparum in erythrocytes, SYBR Green DNA, 72 h; series mostly up to 28.7 µM. In a few lines:
as §1
`C#C[C@]1(O)CC[C@H]2[C@@H]3CCc4cc(OC)ccc4[C@H]3CC[C@@]21C`: the Potency result was “inactive”.
Same read-out and setting: with `Cc1cc(C)cc(OCC2CNC(=O)O2)c1` (stereo not drawn) the entry was “inactive”.
The same measure, in the same setting: under `Cc1cc(NS(=O)(=O)c2ccc(N)cc2)nc(C)n1` stands “inactive”.
Take `FC(F)(F)C(F)(F)C(F)(F)C(F)(F)C(F)(F)C(F)(F)C(F)(F)C(F)(F)Br`: the Potency entry is “inactive”.
The same measure, in the same setting: under `CC(=O)NC(=O)c1ccccc1O` stands “inactive”; under `O=C(O)C(Cc1cc(I)c(O)c(I)c1)c1ccccc1` (stereo not drawn), “inactive”.
For `O=C(O)c1ccc(S(=O)(=O)N(Cl)Cl)cc1`, the Potency result is “inactive”.
The same measure, in the same setting: under `CC(=O)Nc1ccc(OCC(O)CNC(C)C)cc1` (stereo not drawn) stands “inactive”.
On to `O=S(=O)(O)c1ccc(O)cc1`, for which the Potency result was “inactive”.
The same measure, in the same setting: under `C=C[C@@]1(C)CC(=O)[C@]2(O)[C@@]3(C)[C@@H](O)CCC(C)(C)[C@@H]3[C@H](O)[C@H](OC(C)=O)[C@@]2(C)O1` stands “inactive”; under `CCC1Nc2cc(Cl)c(S(N)(=O)=O)cc2S(=O)(=O)N1` (stereo not drawn), “inactive”; under `CC(=O)OCC(=O)[C@H]1CC[C@H]2[C@@H]3CCC4=CC(=O)CC[C@]4(C)[C@H]3CC[C@]12C`, “inactive”.
Still for that read-out and setting: with `CC(C)Nc1cccnc1N1CCN(C(=O)c2cc3cc(NS(C)(=O)=O)ccc3[nH]2)CC1` the entry was “inactive”.
Consider `COc1cc(C(=O)NCc2ccc(OCCN(C)C)cc2)cc(OC)c1OC`, for which the Potency entry is “inactive”.
On the same count and under the same terms, with `Nc1ccc(C(=O)NCC(=O)O)cc1` the entry was “inactive”.
The same measure, in the same setting: with `CCC(CC)(CC(=O)Nc1cccc(/C=C/c2nc(C3CCC3)cs2)c1)C(=O)O` the entry was “inactive”; with `CCCCCCCCCCCCCCCC(=O)O`, “inactive”; with `Nc1nc(N)c(-c2ccccc2)s1`, “inactive”.
As for `COc1ccc(C(=O)c2ccccc2O)c(O)c1`, the Potency result was “inactive”.
Still for that read-out and setting: with `C#C[C@]1(OC(C)=O)CC[C@H]2[C@@H]3CCC4=C/C(=N/O)CC[C@@H]4[C@H]3CC[C@@]21CC` the entry was “inactive”.
On to `CCNC(=O)/C=C/c1cccc(Br)c1`, for which the Potency result was “inactive”.
Same read-out and setting: with `Cc1ccccc1OCC(O)CO` (stereo not drawn) the entry was “inactive”.
On the same count and under the same terms, with `CC(=O)NCCCCCC(=O)O` the entry was “inactive”; with `c1ccc(CC2=NCCN2)cc1`, “inactive”; with `NS(=O)(=O)Cc1noc2ccccc12`, “inactive”.
The same measure, in the same setting: with `CCCN(CCC)S(=O)(=O)c1ccc(C(=O)O)cc1` the entry was “inactive”; with `O=C(O)P(=O)(O)O`, “inactive”; with `CC[C@H](c1ccc(O)cc1)[C@@H](CC)c1ccc(O)cc1`, “inactive”.
On to `CCCCC(CC)COC(=O)/C=C/c1ccc(OC)cc1` (stereo not drawn), for which the Potency entry is “inactive”.
For `CCOC(=O)c1ccc(N)cc1`, the Potency entry was “inactive”.
On the same count and under the same terms, under `OCc1ccccn1` stands “inactive”.
Regarding `CCCCc1cc2ccccc2c(OCCN(C)C)n1`, the Potency result was “inactive”.
Consider `CC(C)Cn1cnc2c1c(=O)n(C)c(=O)n2C`, for which the Potency result was “inactive”.
`CCCCNC(=O)NS(=O)(=O)c1ccc(N)cc1`: the Potency entry was “inactive”.
Same read-out and setting: with `O=C(O)Cc1csc(-c2ccc(Cl)cc2)n1` the entry was “inactive”; with `CC(=O)Nc1ncc([N+](=O)[O-])s1`, “inactive”; with `CCOc1cc(OCC)c(C(=O)CCC(=O)O)cc1OCC`, “inactive”.
Still for that read-out and setting: under `c1ccc(-c2nc[nH]c2-c2ccccc2)cc1` stands “inactive”; under `Cn1c(=O)c2[nH]c(Br)nc2n(C)c1=O`, “inactive”.

The values above are taken from PubChem BioAssay (NCATS).
